{
  "source": "PubChem BioAssay (Tox21)",
  "note": "Active and inactive are the calls of the source. Entries that show only a call come without a potency. Calls come from the whole dose curve.",
  "data": [
    {"biological_target": "Acetylcholinesterase (Homo sapiens) (UniProt P22303)", "sequence (P22303 whole entry, looked up)": "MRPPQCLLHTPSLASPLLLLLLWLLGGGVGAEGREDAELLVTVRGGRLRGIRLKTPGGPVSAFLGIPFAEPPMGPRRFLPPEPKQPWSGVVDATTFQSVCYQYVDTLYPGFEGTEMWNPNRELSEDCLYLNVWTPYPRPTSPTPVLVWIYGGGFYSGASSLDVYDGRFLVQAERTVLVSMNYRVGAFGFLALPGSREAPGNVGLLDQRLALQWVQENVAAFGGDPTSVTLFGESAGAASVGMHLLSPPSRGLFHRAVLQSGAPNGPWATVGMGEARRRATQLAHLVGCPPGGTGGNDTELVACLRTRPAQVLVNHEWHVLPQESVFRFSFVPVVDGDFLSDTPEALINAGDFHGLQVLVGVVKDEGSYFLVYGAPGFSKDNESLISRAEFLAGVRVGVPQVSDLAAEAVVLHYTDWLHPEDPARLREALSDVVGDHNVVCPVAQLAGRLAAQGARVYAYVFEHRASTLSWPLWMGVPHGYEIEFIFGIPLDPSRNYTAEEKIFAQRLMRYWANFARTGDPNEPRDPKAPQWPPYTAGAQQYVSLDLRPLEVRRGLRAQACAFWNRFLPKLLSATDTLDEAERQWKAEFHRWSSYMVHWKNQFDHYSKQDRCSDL", "assay": "Acetylcholinesterase (AChE) small molecule antagonists: enzyme-based qHTS assay with human liver microsomes (AID 1347399); note: nearly all actives have a fitted effect of over 60% in size", "conditions": "Potency: qHTS inhibition; outcome: qHTS inhibition; series mostly up to 115 µM", "procedure,_shortened": "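Recombinant human AChE (50 mU/mL in the enzyme mix) and human liver microsomes (0.25 mg/mL final) were preincubated with compound and NADPH (0.25 mg/mL final) for 30 min at 37 C. Acetylthiocholine/DTNB was then added; thiocholine was read colorimetrically after 10 min at room temperature.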", "values": [
      {"molecule": "Nc1ccc(N)c2c1C(=O)c1ccccc1C2=O", "Potency": "inactive"},
      {"molecule": "Cc1cc(=O)[nH]c(=O)[nH]1", "Potency": "inactive"},
      {"molecule": "COc1ccccc1NC(=O)CC(C)=O", "Potency": "inactive"},
      {"molecule": "CC(C)(O)CCC(C)(C)O", "Potency": "inactive"},
      {"molecule": "COC(=O)C(C)Oc1ccc(Oc2ncc(C(F)(F)F)cc2Cl)cc1", "note": "(stereo not given)", "Potency": "inactive"},
      {"molecule": "Cc1cccc2c1ccc1ccccc12", "Potency": "inactive"},
      {"molecule": "COC(=O)CCC(=O)OC", "Potency": "inactive"},
      {"molecule": "CC[C@H](C)C(=O)O[C@H]1C[C@H](O)C=C2C=C[C@H](C)[C@H](CC[C@@H](O)C[C@@H](O)CC(=O)O)[C@H]21", "Potency": "inactive"},
      {"molecule": "CCC(=O)O[C@H]1[C@H](O[C@@H]2[C@@H](C)[C@H](O[C@H]3C[C@@](C)(OC)[C@@H](O)[C@H](C)O3)[C@@H](C)C(=O)O[C@H](CC)[C@@](C)(O)[C@H](O)[C@@H](C)C(=O)[C@H](C)C[C@@]2(C)O)O[C@H](C)C[C@@H]1N(C)C", "Potency": "inactive"},
      {"molecule": "C#CC(C)(CC)OC(=O)c1ccccc1C(=O)O", "note": "(stereo not given)", "Potency": "inactive"},
      {"molecule": "Nc1cc(Cl)cc(S(=O)(=O)O)c1O", "Potency": "inactive"},
      {"molecule": "CC(C)(O)C(=O)c1ccccc1", "Potency": "inactive"},
      {"molecule": "CCCCC/C(C=O)=C\\c1ccccc1", "Potency": "inactive"},
      {"molecule": "CC(C)(O)c1ccc(CNC(=O)c2cccnc2Oc2ccc3nonc3c2)cc1", "Potency": "inactive"},
      {"molecule": "CCCCCCCCCCCCCCCCCCOCC(O)CO", "note": "(stereo not given)", "Potency": "inactive"},
      {"molecule": "Nc1cc(=O)[nH]c(N)n1", "Potency": "inactive"},
      {"molecule": "CCOC(=O)O[C@]1(C(=O)OCCl)CC[C@H]2[C@@H]3CCC4=CC(=O)C=C[C@]4(C)[C@H]3[C@@H](O)C[C@@]21C", "Potency": "inactive"},
      {"molecule": "CC(CC(=O)O)CC(C)(C)C", "note": "(stereo not given)", "Potency": "inactive"},
      {"molecule": "NC(=O)Nc1nc2ccccc2[nH]1", "Potency": "inactive"},
      {"molecule": "CC(=O)OCC(=O)[C@@]1(O)CC[C@H]2[C@@H]3CCC4=CC(=O)CC[C@]4(C)[C@H]3C(=O)C[C@@]21C", "Potency": "inactive"},
      {"molecule": "CO/N=C(/C(=O)N[C@@H]1C(=O)N2C(C(=O)O)=C(COC(N)=O)CS[C@H]12)c1ccco1", "Potency": "inactive"},
      {"molecule": "C[C@]1(Cn2ccnn2)[C@H](C(=O)O)N2C(=O)C[C@H]2S1(=O)=O", "Potency": "inactive"},
      {"molecule": "CN1CC(=O)N/C1=N/C(=O)Nc1cccc(Cl)c1", "Potency": "inactive"},
      {"molecule": "CNC(=S)NN", "Potency": "inactive"},
      {"molecule": "C[C@]12CCC(=O)C=C1CC[C@H]1[C@@H]3CC[C@](O)(C(=O)CO)[C@@]3(C)C[C@H](O)[C@@]12F", "Potency": "inactive"},
      {"molecule": "CCN(CCN)c1cccc(C)c1", "Potency": "inactive"},
      {"molecule": "CC(=O)CCc1ccc(OC(C)=O)cc1", "Potency": "inactive"},
      {"molecule": "CC(C)(C)c1ccc(CCC=O)cc1", "Potency": "inactive"},
      {"molecule": "O=C1OCc2ccccc21", "Potency": "inactive"},
      {"molecule": "C=C(C)C(=O)OCCO", "Potency": "inactive"},
      {"molecule": "Cc1ccc(O)c(C(C)(C)C)c1", "Potency": "inactive"},
      {"molecule": "COc1cc(C=O)ccc1O", "Potency": "inactive"},
      {"molecule": "CCc1c(C(=O)NN2CCCCC2)nn(-c2ccc(Cl)cc2Cl)c1-c1ccc(Br)cc1", "Potency": "inactive"},
      {"molecule": "c1ccc(OCc2ccc(CCCN3CCOCC3)cc2)cc1", "Potency": "inactive"},
      {"molecule": "Cc1cccc(N(C)C(=S)Oc2ccc3ccccc3c2)c1", "Potency": "inactive"},
      {"molecule": "C=C(C)C(=O)OCC(CC)(COC(=O)C(=C)C)COC(=O)C(=C)C", "Potency": "inactive"},
      {"molecule": "CC(CO)(CO)C(=O)O", "Potency": "inactive"},
      {"molecule": "CCCCCC(C)=O", "Potency": "inactive"},
      {"molecule": "Cc1ccc(C)c(S(=O)(=O)O)c1", "Potency": "inactive"},
      {"molecule": "c1ccc2c(c1)ccc1cc3c(ccc4ccccc43)cc12", "Potency": "inactive"}
    ]}
  ]
}
